# Sampled rows, rich in hits. Any-hit rate of the full collection: about 2.6%.
# KCNH2 WT inh: qHTS for Inhibitors of KCHN2 3.1: Wildtype qHTS; actives 0.37% (n = 340,000); Voltage-gated inwardly rectifying potassium channel KCNH2 (Homo sapiens), Q12809; activity change, % at 1.84 µM; U2OS, BacMam KCNH2, thallium flux FluxOr; stronger effect = lower value;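 active = maximum activity change below -70%; inconclusive = maximum activity change between -70% and -50%; inactive = maximum activity change above -50%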
#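 U2OS cells were transduced with wild-type KCNH2 virus (2.03 x 10^8 / mL) for 4 h at room temperature, then cultured overnight at 37 C. Thallium flux was read with FluxOr dye. Rate constants were normalized to DMSO controls.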
# p53 reactivation: qHTS assay for re-activators of p53 using a Luc reporter | Potency, µM (doses to about 92.2 µM), most hits filed as activators | H1299 p53-A138V BP100-luciferase reporter, luminescence, 24 h | actives 0.063% (n = 320,000); active = well fitted activation curve with a large enough effect; inconclusive = small, poorly fitted or top-dose-only effect; inactive = no such curve, though single readings can be large or run the other way; also: nearly all actives have a fitted effect of over 45% in size
#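 H1299 (p53-null), stable ts p53-A138V + BP100-Luc; 1000 cells/well, Opti-MEM/10% FBS; cpd 4 pt, 1:5; 24 h, 37 deg C, 5% CO2; detection reagent 10 min RT; luminescence.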
# ClpP mod: qHTS Assay for Activators of ClpP. actives 1.9% (n = 340,000). purified B. subtilis ClpP, FRET peptide cleavage, 20 min. Potency, µM (series often up to 57.5 µM); active = well fitted falling curve with a large enough effect; inconclusive = small, poorly fitted or top-dose-only effect; inactive = no such curve, though single readings can be large or run the other way; also: the source files actives as falling curves though it sought activators and does not explain the sign; nearly all actives have a fitted effect of over 65% in size
#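 Buffer: 100 mM Tris/HCl pH8, 100 mM KCl, 0.05% low protease BSA, 2.5% glycerol, 0.01% Tween-20. ClpP 10 microg/mL final; 20 min RT; delta FRET normalized to ADEP and DMSO controls.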
# TRPV1 potentiator: HTS Assay for Compounds that Act as Potentiators of the Vanilloid Receptor 1; TRPV1-expressing cells, Fluo-8 calcium influx, capsaicin EC20 potentiation; AID 540277, 2011; Transient receptor potential cation channel subfamily V member 1 (Homo sapiens), Q8NER1; actives 0.02% (n = 320,000); potentiation, % at 8.33 µM; in the data active = potentiation above about 80%; inconclusive = between about 30% and that limit
#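 Cells expressing TRPV1 were dye-loaded with Fluo-8 and read kinetically: 10 s baseline, 3 min after compound (agonist portion), then 2 min after EC20 capsaicin (allosteric enhancer portion). Calcium-bound dye fluorescence at 480/520 nm.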
# TRPV1 ag: HTS Assay for Compounds that Act as Agonists of the Vanilloid Receptor 1 | Transient receptor potential cation channel subfamily V member 1 (Homo sapiens), Q8NER1 | TRPV1-expressing cells, Fluo-8 calcium influx, agonist mode | activation, % at 8.33 µM | actives 0.19% (n = 320,000); in the data active = activation above about 80%; inconclusive = between about 30% and that limit
#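 Cells expressing TRPV1 were dye-loaded with Fluo-8 and read kinetically: 10 s baseline, 3 min after compound (agonist portion), then 2 min after EC20 capsaicin (allosteric enhancer portion). Calcium-bound dye fluorescence at 480/520 nm.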
# KCNH2 3.1 block: qHTS for Inhibitors of KCHN2 3.1: Mutant qHTS | U2OS KCNH2 3.1, thallium flux FluxOr; stronger effect = lower value | AID 720553, 2013 | activity change, % (tested at about 1.8 µM) | actives 0.95% (n = 340,000);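 active = maximum activity change below -70%; inconclusive = maximum activity change from -70% to -50%; inactive = maximum activity change above -50%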;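 also: thallium influx rate constant from kinetic fluorescence after stimulation buffer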
#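 U2OS cells transduced with KCNH2 3.1 mutant virus (1.77 x 10^8 /mL, 4 h), plated overnight at 37 C, loaded 45 min with FluxOr dye plus Red40 quencher. Thallium flux rate constant from kinetic reads after stimulation buffer, normalised to controls.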
# Hits are given with their value; i = inactive; ? = inconclusive; nt = not tested or not shown.
SMILES,KCNH2 WT inh,p53 reactivation,ClpP mod,TRPV1 potentiator,TRPV1 ag,KCNH2 3.1 block
CCCc1cc(=O)n2[nH]c(NC(=O)c3ccccc3Cl)nc2n1,nt,nt,i,nt,nt,nt
Nc1nc(=S)c2snnc2[nH]1,nt,nt,i,nt,nt,nt
CCOc1cc(C2NN=C(c3ccccc3)S2)ccc1OCc1ccc(F)cc1 (configuration not stated),i,?,14µM,i,i,i
CN1CCC(CO)(Cc2ccccc2)CC1,i,i,i,i,i,i
Cc1[nH]nc2c1C(=O)CC(C)(C)C2,i,i,i,i,i,i
COc1ccccc1OCCC(=O)OCC(=O)Nc1ccc(Br)cc1,i,i,28µM,i,i,i
COc1ccccc1C(=O)Nc1ccc2oc(-c3ccc(F)cc3)nc2c1,i,i,20µM,i,i,i
COC(C(=O)NNS(=O)(=O)c1ccccc1[N+](=O)[O-])c1ccccc1 (configuration not stated),-96,nt,i,i,i,i
Cc1cc(Br)ccc1NC(=O)CN(C)C(=O)CSC(=S)N1CCCC1,i,i,3.16µM,i,i,i
N#Cc1ccccc1NC(=O)Nc1cccc(Cl)c1,i,nt,28.2µM,i,i,i
Cc1ccc(-c2cc3nc(-c4ccccc4)cc(N)n3n2)cc1,i,i,25µM,i,i,i
COc1ccc(N(Cc2cc3ccccc3[nH]c2=O)S(C)(=O)=O)cc1,i,i,i,i,i,i
CCOC(=O)c1cc2c(=O)n3ccccc3nc2n(CCOC)c1=NC(=O)C(C)(C)C,i,i,18µM,i,i,i
c1ccc(CCCCc2ccccn2)cc1,i,nt,nt,nt,nt,i
Cc1ccc(/C([O-])=C(/C(=S)NCc2ccccc2)[n+]2cccc(CO)c2)cc1[N+](=O)[O-],-73.5,i,nt,i,i,i
COc1ccccc1C(=O)NC(=S)Nc1ccc(NC(=O)c2ccco2)cc1,i,i,nt,i,i,-73
CCOc1ccc(C(=O)NC(C(=O)N2CCC2)C(C)C)cc1 (configuration not stated),i,i,28.2µM,i,i,i
O=C(Nc1ccc(N2CCN(C(=O)c3ccc(Cl)cc3)CC2)cc1)c1cccs1,i,i,i,i,i,-74
O=C(C[n+]1ccccc1Cl)c1ccc(I)cc1,nt,nt,i,nt,nt,nt
CC(C)C(c1nnnn1Cc1ccccc1)N(CCCO)Cc1cc2cc3c(cc2[nH]c1=O)OCO3 (configuration not stated),i,i,31.6µM,i,i,i
O=S1(=O)CC2N=C(N(Cc3ccc(F)cc3Cl)c3ccccc3F)SC2C1 (configuration not stated),-90,i,i,i,i,i
COc1ccc(OC)c(NC2c3ncccc3C(=O)N2Cc2ccco2)c1 (configuration not stated),i,i,i,i,i,-80
COC(C(=O)NNS(=O)(=O)c1ccc([N+](=O)[O-])cc1)c1ccccc1 (configuration not stated),i,i,nt,i,i,i
O=C(NCc1ccccc1)c1cccc(COc2ccccc2Cl)c1,i,?,i,i,i,nt
CCCCNC(=S)N(Cc1c(C)noc1C)c1ccccc1,i,i,3.98µM,i,?,-116.9
SMILES,KCNH2 WT inh,p53 reactivation,ClpP mod,TRPV1 potentiator,TRPV1 ag,KCNH2 3.1 block
N#CN=c1snc(-c2ccccc2)n1-c1ccc(Cl)cc1,nt,nt,i,nt,nt,nt
CCCCn1c(N)c(N(CCOC)C(=O)c2ccc(-c3ccc(C(C)=O)cc3)o2)c(=O)[nH]c1=O,i,i,32µM,?,i,i
Cc1cccc(CNC(=O)C2CCN(c3nc4ccc(Cl)cc4[nH]3)CC2)c1,nt,nt,i,nt,nt,nt
COc1cc(OC)c(/C=C/c2ccncn2)c(OC)c1,nt,nt,i,nt,nt,nt
N/C(=N\OC(=O)c1ccc2c(c1)OCO2)c1cccc([N+](=O)[O-])c1,i,i,nt,i,i,i
Cc1cc(C)nc(NC(=S)NC(=O)c2ccccc2F)n1,i,nt,nt,nt,nt,i
CCCOc1ncnc2c1[nH]c1ccc(OC)cc12,i,i,?,nt,nt,i
CC(NC(=O)C1CCCC1)C1CC2CCC1C2 (configuration not stated),i,i,28µM,?,i,i
COc1cc(-c2cc(NC(C)=O)c3ncc(-c4ccc(F)cc4)n3c2)cc(OC)c1OC,nt,nt,i,nt,nt,nt
COc1ccc(/C=C/CN2CCC(C(=O)NC(c3ccc(F)cc3)c3ccc4ccccc4n3)CC2)cc1 (configuration not stated),nt,nt,i,nt,nt,nt
CCN(CC)c1nc(NC2CCN(C)CC2)c2cc(OC)c(OC)cc2n1,nt,nt,i,nt,nt,nt
CCOc1ccc2[nH]c(=O)c(CN(Cc3ccco3)C(=O)c3cccc(F)c3)cc2c1,i,i,32µM,i,i,i
O=C(OCc1ccc([N+](=O)[O-])cc1)c1cc([N+](=O)[O-])ccc1N1CCOCC1,-106,i,i,i,i,-89
Oc1cccc(-c2nc(-c3cccs3)c(-c3cccs3)[nH]2)c1,nt,nt,25µM,nt,nt,nt
CC(=O)Nc1ccc(S(=O)(=O)N(C)CC(=O)OCC(=O)c2ccc[nH]2)cc1,i,i,i,nt,nt,i
CCOC(=O)c1cc2c(=O)n3ccccc3nc2n(CCOC)c1=NC(=O)c1ccncc1,i,i,13µM,i,i,i
Cc1cnn(-c2cc(N/N=C/c3ccccc3Cl)ncn2)c1,-247,i,i,i,i,i
N#Cc1cc(-c2cccc(Cl)c2)c[nH]c1=O,i,i,22.4µM,i,i,i
Cc1ccc(CNC(=O)CN2C(=O)COc3ccc(S(=O)(=O)N4CCC(C)CC4)cc32)cc1,nt,nt,i,nt,nt,nt
CCC(C)(C(=O)NC1CCCC1)N(C)C(=O)c1ccccn1 (configuration not stated),i,i,nt,89,i,i
Cc1ccc(S(=O)(=O)Oc2ccc(C3C4=C(CCCC4=O)N(CCC(=O)O)C4=C3C(=O)CCC4)cc2Cl)cc1,i,i,25µM,?,i,i
COc1ccc(NC(=O)c2cc3c(s2)-c2c(C)cccc2OC3)cc1Cl,nt,nt,25.1µM,nt,nt,nt
Cc1cccc(NC(=O)N2CCCC2C(=O)NCc2cccs2)c1 (configuration not stated),i,i,18µM,i,i,i
Cn1c(/C(C#N)=N/O)nc2ccccc21,i,i,i,i,i,i
CC(C)C[C@H](NC(=O)OC(C)(C)C)C(=O)N/N=C/C1=Cc2ccccc2OC1C (some centres not stated),i,i,28µM,i,i,i
Cc1cc(NC(=O)CSc2nc(-c3ccco3)cc(C(F)(F)F)n2)no1,i,i,25.1µM,i,i,i

# Assay outcomes: PubChem, National Center for Advancing Translational Sciences (NCATS)
